The campaign covered roughly 5,500 compounds. About 2,000 (36%) were called active. About 18% were inconclusive and are not listed. Rule as the data show it: active = normalized growth mostly below about 0.91 (no sharp cut-off); inconclusive = no clear call, values can overlap the other calls; inactive = mostly above about 0.92. Some of the results follow.
Assay: chemical genetic growth profiling, strain panel (AID 1159580);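 also: tested at 20 µM; growth read once vehicle control cultures reached saturation at 30 °C; 1 = growth at the plate median or of vehicle wells; lower values mean less growth of the strain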
Conditions: S. cerevisiae deletion strains, growth OD

Measured: normalized growth

NNC(=O)c1ccc(O)cc1
inactive: locus YAL013W, strain DEP1, hits give low values 0.949 | locus YAL040C, strain CLN3, hits give low values 0.963 | locus YCL061C, strain MRC1 (second series), hits give low values 0.991 | locus YDR150W, strain NUM1, hits give low values 1.01 | locus YDR363W, strain ESC2, hits give low values 0.99 | locus YER002W, strain NOP16, hits give low values 0.985 | locus YGR078C, strain PAC10, hits give low values 0.992 | locus YJR075W, strain HOC1, hits give low values 0.988 | locus YMR263W, strain SAP30, hits give low values 0.986 | locus YNL153C, strain GIM3, hits give low values 0.989 | locus YNL175C, strain NOP13, hits give low values 0.994 | locus YNL197C, strain WHI3, hits give low values 0.991 | locus YNL224C, strain SQS1, hits give low values 0.974 | locus YNL322C, strain KRE1, hits give low values 0.97 | locus YOR083W, strain WHI5 (second series), hits give low values 1.05 | locus YPL055C, strain LGE1, hits give low values 0.977 | locus YPL241C, strain CIN2, hits give low values 0.988

— PubChem BioAssay AID1159580 (chemical genetic matrix, 2015)
